Assay results published in the supplement of paper PMC8371130.
Counter-ions that a name gives are not always drawn.

test system: HL-1; experiment: relative cell viability (CellTiter-Glo) vs DMSO control (% of DMSO control); higher = more viable cells; settings: oxygen condition: hypoxia 48 h (1% O2) + reoxygenation 24 h; 40 nM
Procedure, shortened: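 Plating of HL-1 mouse atrial cardiomyocytes at 1000 cells per well in 384-well plates was done together with compounds at 40, 200, 1000 or 5000 nM in 0.01% DMSO. A day later the cells faced 48 h of 1% O2 and then 24 h of reoxygenation, or matching normoxia. Viability was measured via CellTiter-Glo luminescence and set relative to vehicle-treated control cells.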

In order of rising relative cell viability:
1. CO[C@H]1C(=O)[C@]2(C)[C@@H](OC)C[C@H]3OC[C@@]3(OC(C)=O)[C@H]2[C@H](OC(=O)c2ccccc2)[C@]2(O)C[C@H](OC(=O)[C@H](O)[C@@H](NC(=O)OC(C)(C)C)c3ccccc3)C(C)=C1C2(C)C [Cabazitaxel]  32.1
2. C#CCC(Cc1cnc2nc(N)nc(N)c2n1)c1ccc(C(=O)N[C@@H](CCC(=O)O)C(=O)O)cc1 (stereo partly drawn) [Pralatrexate]  38.6
3. CC[C@@]1(O)C(=O)OCc2c1cc1n(c2=O)Cc2cc3c(CN(C)C)c(O)ccc3nc2-1 [Topotecan HCl]  58.6
4. C[C@]12CC[C@H](O)CC1=CC[C@@H]1[C@@H]2CC[C@]2(C)C(c3cccnc3)=CC[C@@H]12 [Abiraterone]  74.6
5. CCCOc1ccc(C(=O)OCCN(CC)CC)cc1N [Proparacaine HCl]  88.3
6. CC(=O)OCC[N+](C)(C)C [Acetylcholine chloride]  93.2
7. COc1ccc2[nH]c([S@@+]([O-])Cc3ncc(C)c(OC)c3C)nc2c1 [Esomeprazole sodium]  94
8. N#CC[C@H](C1CCCC1)n1cc(-c2ncnc3[nH]ccc23)cn1 [Ruxolitinib]  95.7
9. O=C1N=C(O)NC1(c1ccccc1)c1ccccc1 [Phenytoin sodium]  96.1
10. N[C@@H]1CCCCN(c2c(F)cc3c(=O)c(C(=O)O)cn(C4CC4)c3c2Cl)C1 [Besifloxacin HCl]  96.9
11. O=C1c2ccccc2C(=O)C1c1ccccc1 [Phenindione]  97
12. NC(=O)CC[C@H](N)C(=O)O [L-Glutamine]  98.4
13. CC[C@@H]1/C=C(\C)C[C@H](C)C[C@H](OC)[C@H]2O[C@@](O)(C(=O)C(=O)N3CCCC[C@H]3C(=O)O[C@H](/C(C)=C/[C@@H]3CC[C@H](Cl)[C@H](OC)C3)[C@H](C)[C@@H](O)CC1=O)[C@H](C)C[C@@H]2OC [Pimecrolimus]  98.7
14. CCN(CC)CCOC(=O)C(c1ccccc1)c1ccccc1 [Adiphenine HCl]  99.1
15. COCCc1ccc(OCC(O)CNC(C)C)cc1 (stereo not drawn) [Metoprolol tartrate]  101
16. Cc1ncc(C[n+]2csc(CCO)c2C)c(N)n1 [Thiamine HCl]  101
17. Cn1nnc2c(C(N)=O)ncn2c1=O [Methazolastone]  102
18. O=C(O)/C=C/c1ccc(Cn2ccnc2)cc1 [Ozagrel]  102
19. Cc1cccc(C)c1NC(=O)C1CCCCN1C (stereo not drawn) [Mepivacaine HCl]  102
20. NC(=O)c1ncn([C@@H]2O[C@H](CO)[C@@H](O)[C@H]2O)n1 [Ribavirin]  102
21. NS(=O)(=O)c1cc2c(cc1Cl)NCNS2(=O)=O [Hydrochlorothiazide]  103
22. CS(=O)(=O)c1ccc(C(=O)Nc2ccc(Cl)c(-c3ccccn3)c2)c(Cl)c1 [Vismodegib]  103
23. NC(=O)c1cn(Cc2c(F)cccc2F)nn1 [Rufinamide]  103
24. COc1nc(C)nc(Cl)c1NC1=NCCN1 [Moxonidine]  103
25. CCCN[C@H]1CCc2nc(N)sc2C1 [Pramipexole]  103
26. CCCCCCCCCCC[C@@H](C[C@@H]1OC(=O)[C@H]1CCCCCC)OC(=O)[C@H](CC(C)C)NC=O [Orlistat]  104
27. O=P(O)(O)C(O)(Cn1ccnc1)P(=O)(O)O [Zoledronic Acid]  104
28. C#C[C@]1(O)CC[C@H]2[C@@H]3CCc4cc(O)ccc4[C@H]3CC[C@@]21C [Ethinyl Estradiol]  104
29. N[C@@H](CSCCCO)C(=O)O [Fudosteine]  105
30. CCN(CC)CCNC(=O)c1c(C)[nH]c(/C=C2\C(=O)Nc3ccc(F)cc32)c1C [Sunitinib Malate]  106
31. CCOCC(O)COc1ccc(NC(=O)CC[S+](C)C)cc1 (stereo not drawn) [Suplatast tosylate]  106
32. Nc1nnc(-c2cccc(Cl)c2Cl)c(N)n1 [Lamotrigine]  107
33. O=c1c(-c2ccc(O)cc2)coc2cc(O)ccc12 [Daidzein]  107
34. COc1ccc2[nH]c([S@@+]([O-])Cc3ncc(C)c(OC)c3C)nc2c1 [Esomeprazole magnesium]  107
35. CN1CCC(=C2c3ccccc3CC(=O)c3sccc32)CC1 [Ketotifen fumarate]  108
36. Nc1cccc2c1CN(C1CCC(=O)NC1=O)C2=O (stereo not drawn) [Lenalidomide]  108
37. Cc1cnc(C(=O)NCCc2ccc(S(=O)(=O)NC(=O)NC3CCCCC3)cc2)cn1 [Glipizide]  109
38. C#Cc1cccc(Nc2ncnc3cc(OCCOC)c(OCCOC)cc23)c1 [Erlotinib HCl]  114
39. O=P(O)(O)C(Cl)(Cl)P(=O)(O)O [Clodronate Disodium]  114

same assay, conditions: oxygen condition: hypoxia 48 h (1% O2) + reoxygenation 24 h; 200 nM

In order of falling relative cell viability:
1. CCCCCCCCCCC[C@@H](C[C@@H]1OC(=O)[C@H]1CCCCCC)OC(=O)[C@H](CC(C)C)NC=O [Orlistat]  115
2. O=P(O)(O)C(Cl)(Cl)P(=O)(O)O [Clodronate Disodium]  114
3. COc1ccc2[nH]c([S@@+]([O-])Cc3ncc(C)c(OC)c3C)nc2c1 [Esomeprazole magnesium]  113
4. Nc1cccc2c1CN(C1CCC(=O)NC1=O)C2=O (stereo not drawn) [Lenalidomide]  110
5. CCN(CC)CCNC(=O)c1c(C)[nH]c(/C=C2\C(=O)Nc3ccc(F)cc32)c1C [Sunitinib Malate]  109
6. Cc1cnc(C(=O)NCCc2ccc(S(=O)(=O)NC(=O)NC3CCCCC3)cc2)cn1 [Glipizide]  108
7. Cc1ncc(C[n+]2csc(CCO)c2C)c(N)n1 [Thiamine HCl]  107
8. C#Cc1cccc(Nc2ncnc3cc(OCCOC)c(OCCOC)cc23)c1 [Erlotinib HCl]  107
9. CS(=O)(=O)c1ccc(C(=O)Nc2ccc(Cl)c(-c3ccccn3)c2)c(Cl)c1 [Vismodegib]  107
10. Cn1nnc2c(C(N)=O)ncn2c1=O [Methazolastone]  106
11. NS(=O)(=O)c1cc2c(cc1Cl)NCNS2(=O)=O [Hydrochlorothiazide]  106
12. NC(=O)c1cn(Cc2c(F)cccc2F)nn1 [Rufinamide]  106
13. N[C@@H](CSCCCO)C(=O)O [Fudosteine]  105
14. O=C1c2ccccc2C(=O)C1c1ccccc1 [Phenindione]  105
15. C#C[C@]1(O)CC[C@H]2[C@@H]3CCc4cc(O)ccc4[C@H]3CC[C@@]21C [Ethinyl Estradiol]  104
16. CCOCC(O)COc1ccc(NC(=O)CC[S+](C)C)cc1 (stereo not drawn) [Suplatast tosylate]  103
17. CN1CCC(=C2c3ccccc3CC(=O)c3sccc32)CC1 [Ketotifen fumarate]  103
18. CCCN[C@H]1CCc2nc(N)sc2C1 [Pramipexole]  103
19. Nc1nnc(-c2cccc(Cl)c2Cl)c(N)n1 [Lamotrigine]  102
20. O=c1c(-c2ccc(O)cc2)coc2cc(O)ccc12 [Daidzein]  102
21. O=P(O)(O)C(O)(Cn1ccnc1)P(=O)(O)O [Zoledronic Acid]  100
22. Cc1cccc(C)c1NC(=O)C1CCCCN1C (stereo not drawn) [Mepivacaine HCl]  99.8
23. CC(=O)OCC[N+](C)(C)C [Acetylcholine chloride]  99.1
24. N[C@@H]1CCCCN(c2c(F)cc3c(=O)c(C(=O)O)cn(C4CC4)c3c2Cl)C1 [Besifloxacin HCl]  99.1
25. NC(=O)CC[C@H](N)C(=O)O [L-Glutamine]  99.1
26. CCCOc1ccc(C(=O)OCCN(CC)CC)cc1N [Proparacaine HCl]  98.9
27. N#CC[C@H](C1CCCC1)n1cc(-c2ncnc3[nH]ccc23)cn1 [Ruxolitinib]  98.9
28. COCCc1ccc(OCC(O)CNC(C)C)cc1 (stereo not drawn) [Metoprolol tartrate]  98
29. O=C(O)/C=C/c1ccc(Cn2ccnc2)cc1 [Ozagrel]  97.4
30. COc1nc(C)nc(Cl)c1NC1=NCCN1 [Moxonidine]  97.1
31. NC(=O)c1ncn([C@@H]2O[C@H](CO)[C@@H](O)[C@H]2O)n1 [Ribavirin]  96.2
32. O=C1N=C(O)NC1(c1ccccc1)c1ccccc1 [Phenytoin sodium]  96.2
33. CCN(CC)CCOC(=O)C(c1ccccc1)c1ccccc1 [Adiphenine HCl]  94.2
34. CC[C@@H]1/C=C(\C)C[C@H](C)C[C@H](OC)[C@H]2O[C@@](O)(C(=O)C(=O)N3CCCC[C@H]3C(=O)O[C@H](/C(C)=C/[C@@H]3CC[C@H](Cl)[C@H](OC)C3)[C@H](C)[C@@H](O)CC1=O)[C@H](C)C[C@@H]2OC [Pimecrolimus]  93.8
35. COc1ccc2[nH]c([S@@+]([O-])Cc3ncc(C)c(OC)c3C)nc2c1 [Esomeprazole sodium]  93.2
36. C[C@]12CC[C@H](O)CC1=CC[C@@H]1[C@@H]2CC[C@]2(C)C(c3cccnc3)=CC[C@@H]12 [Abiraterone]  72.2
37. C#CCC(Cc1cnc2nc(N)nc(N)c2n1)c1ccc(C(=O)N[C@@H](CCC(=O)O)C(=O)O)cc1 (stereo partly drawn) [Pralatrexate]  43
38. CC[C@@]1(O)C(=O)OCc2c1cc1n(c2=O)Cc2cc3c(CN(C)C)c(O)ccc3nc2-1 [Topotecan HCl]  37.4
39. CO[C@H]1C(=O)[C@]2(C)[C@@H](OC)C[C@H]3OC[C@@]3(OC(C)=O)[C@H]2[C@H](OC(=O)c2ccccc2)[C@]2(O)C[C@H](OC(=O)[C@H](O)[C@@H](NC(=O)OC(C)(C)C)c3ccccc3)C(C)=C1C2(C)C [Cabazitaxel]  34.3
